# Results: ChEMBL document CHEMBL3988442, “University of Dundee, Small-Polar-MMV Screening Library” (2021)
# Biological target: T1, Aspartate--tRNA(Asp/Asn) ligase (Mycobacterium tuberculosis (strain ATCC 25618 / H37Rv)) (UniProt P9WFW3); further: in the data most compounds retested in dose-response had high values
# T1 sequence (whole entry): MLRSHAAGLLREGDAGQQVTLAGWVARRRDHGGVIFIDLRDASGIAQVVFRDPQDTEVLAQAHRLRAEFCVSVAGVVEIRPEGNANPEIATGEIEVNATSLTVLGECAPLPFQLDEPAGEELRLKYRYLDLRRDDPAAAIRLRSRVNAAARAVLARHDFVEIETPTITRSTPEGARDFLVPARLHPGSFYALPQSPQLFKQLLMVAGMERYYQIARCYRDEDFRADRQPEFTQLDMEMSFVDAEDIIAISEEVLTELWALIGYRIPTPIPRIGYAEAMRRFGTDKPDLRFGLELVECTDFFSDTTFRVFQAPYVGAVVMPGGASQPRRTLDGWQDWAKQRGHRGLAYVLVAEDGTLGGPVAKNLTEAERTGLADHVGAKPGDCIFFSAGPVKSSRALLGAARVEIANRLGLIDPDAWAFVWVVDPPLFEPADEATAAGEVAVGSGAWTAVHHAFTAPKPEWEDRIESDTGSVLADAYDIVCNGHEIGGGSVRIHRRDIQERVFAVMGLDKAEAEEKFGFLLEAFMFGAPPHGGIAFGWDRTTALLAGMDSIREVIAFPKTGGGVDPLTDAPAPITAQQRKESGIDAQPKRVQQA
# Assay: Assay for Asp RNA synthetase-1 from Mycobacterium tuberculosis
# Format: functional
# Design: scale not given: direction of the effect not stated beside the values
# Conditions: 30 µM
row,Structure (SMILES),Percent Effect [%]
1,Cc1ccccc1CN1CCN(Cc2nccn2C)CC1,-1.8
2,Cc1n[nH]cc1CNc1ccc2c(c1)N(C(=O)OC(C)(C)C)CCC2,6.33
3,Cc1nc(Nc2nnc(C)s2)cc(C2CCCN2C)n1 (stereo not drawn),2.4
4,Cc1nc2cc(C(=O)N3CCCC(n4cncn4)C3)ccc2n1C (stereo not drawn),-8.92
5,CCS(=O)(=O)c1ncc(CN(C)Cc2ccccn2)n1CCOC,0.893
6,CC1=Nc2c(c(=O)[nH]n2C2CCOCC2)C(c2cccc(Br)c2)S1 (stereo not drawn),0.0871
7,Cc1nn(C)c(C)c1C1COCCN1C(=O)c1cnc(N)c(Cl)c1 (stereo not drawn),0.88
8,CNC(=O)CS(=O)(=O)Cc1coc(-c2ccc(OC)cc2)n1,-0.993
9,c1ccc(-c2cc(CN3CCC(c4ccn[nH]4)CC3)on2)cc1,2.46
10,O=S(=O)(NCC1CCN(c2cnccn2)CC1)c1c(F)cccc1F,-2.55
11,Cc1cc(=O)[nH]c(SCC(=O)N(C)CC2Cc3ccccc3CN2C)n1 (stereo not drawn),1.96
12,Cc1cc(C)c(CNC(=O)NCC(O)COc2ccccc2)c(=O)[nH]1 (stereo not drawn),4.61
13,Cc1cc(S(=O)(=O)Nc2cccc(-n3cccc3)c2)sc1C(=O)O,7.63
14,COCCOc1ccc(NC(=O)C2CC(=O)N(C)C2)cn1 (stereo not drawn),3.77
15,Cc1nn(C)c(N(C)C)c1CNC(C)COc1cccc(F)c1 (stereo not drawn),-0.463
16,O=C(CCCOc1ccccc1Cl)N1CCCC(n2cncn2)C1 (stereo not drawn),-3.9
17,Cc1cc(CN(C)C(=O)NCc2cccc(N3CCCC3=O)c2)no1,-2.4
18,Cn1nccc1C1CCN(Cc2csc(-c3ncccn3)n2)CC1,5.92
19,CC(C)NC(=O)c1ccc2c(c1)nc1n2CCN(C(C)C)C1,-0.435
20,Cc1cc(C)n(CC2CCCCN2C(=O)c2ccc3nncn3c2)n1 (stereo not drawn),-3.1

row,Structure (SMILES),Percent Effect [%]
1,Cn1ccc(C(=O)NCc2ccc(N3CCCC3)nc2)cc1=O,0.0735
2,CC(C)c1nn(C)c(N2CCOCC2)c1CNCCS(C)(=O)=O,-2.08
3,CNS(=O)(=O)c1ccc(C(=O)N2CCCC2Cc2ccccc2)o1 (stereo not drawn),-3.06
4,CCc1cnc(CN(C)C2CCN(CCc3ccccn3)C2)o1 (stereo not drawn),0.0557
5,CC(C)(C)c1n[nH]cc1CN1CCc2nc3ccsc3c(=O)n2CC1,-0.849
6,Cc1cccc(C(=O)NC2CCN(c3cnn(C)c3)C2=O)n1 (stereo not drawn),2.04
7,COCCOc1ncccc1CNCc1c(C)nn(C)c1N(C)C,-5.91
8,CC(Cn1cccn1)NC(=O)NCc1ccccn1 (stereo not drawn),-4.37
9,Cc1cc(C(=O)N2CC[C@@H]3CN(c4ncccn4)CCO[C@@H]3C2)c(C)o1,7.23
10,NS(=O)(=O)CCNC(=O)C1(c2ccc(Br)cc2)CC1,1.66
11,O=c1cccnn1CC1CN(Cc2ccsc2)Cc2nccn2C1 (stereo not drawn),7.43
12,COc1ccc(C2(NC(=O)CCn3cncn3)CCCCC2)cc1,-7.19
13,CCc1noc(C)c1C(=O)N1CCCC1Cn1cc(C)cn1 (stereo not drawn),4.02
14,Cc1cnn(C2CCCN(C(=O)c3cc(C4CC4)on3)C2)c1 (stereo not drawn),-1.95
15,Cc1ccc([C@@H]2CN(S(=O)(=O)c3cccs3)C[C@H]2N(C)C)cc1,-0.804
16,CCn1cnnc1CNC(=O)N1CCC(Cc2cccnc2)CC1,-1.93
17,Cc1nc2n(n1)CC(NCc1cc(Cl)c3c(c1)OCCCO3)CC2 (stereo not drawn),6.55
18,Cn1cnnc1CNC(=O)Nc1cc(C(F)(F)F)c[nH]c1=O,1.79
19,Cc1ncc(CNC2CCCN(Cc3noc(C4CC4)n3)C2)s1 (stereo not drawn),-4.12

# Biological target: Shiga toxin 2 (Escherichia coli O157:H7) (UniProt P09385+P09386)
# Assay: E. coli 0.157:H7 Shiga Toxin SOP - stx2 screening assay
# Format: functional
# Design: scale not given: direction of the effect not stated beside the values
# Conditions: 30 µM
row,Structure (SMILES),Percent Effect [%]
1,Cc1ccccc1CN1CCN(Cc2nccn2C)CC1,13.3
2,Cc1n[nH]cc1CNc1ccc2c(c1)N(C(=O)OC(C)(C)C)CCC2,-17.7
3,Cc1nc(Nc2nnc(C)s2)cc(C2CCCN2C)n1 (stereo not drawn),-26.6
4,Cc1nc2cc(C(=O)N3CCCC(n4cncn4)C3)ccc2n1C (stereo not drawn),-28.5
5,CCS(=O)(=O)c1ncc(CN(C)Cc2ccccn2)n1CCOC,6.2
6,CC1=Nc2c(c(=O)[nH]n2C2CCOCC2)C(c2cccc(Br)c2)S1 (stereo not drawn),15
7,Cc1nn(C)c(C)c1C1COCCN1C(=O)c1cnc(N)c(Cl)c1 (stereo not drawn),-23.7
8,CNC(=O)CS(=O)(=O)Cc1coc(-c2ccc(OC)cc2)n1,-5.58
9,c1ccc(-c2cc(CN3CCC(c4ccn[nH]4)CC3)on2)cc1,-49.6
10,O=S(=O)(NCC1CCN(c2cnccn2)CC1)c1c(F)cccc1F,4.65
11,Cc1cc(=O)[nH]c(SCC(=O)N(C)CC2Cc3ccccc3CN2C)n1 (stereo not drawn),5.78
12,Cc1cc(C)c(CNC(=O)NCC(O)COc2ccccc2)c(=O)[nH]1 (stereo not drawn),27.6
13,Cc1cc(S(=O)(=O)Nc2cccc(-n3cccc3)c2)sc1C(=O)O,11
14,COCCOc1ccc(NC(=O)C2CC(=O)N(C)C2)cn1 (stereo not drawn),-88.5
15,Cc1nn(C)c(N(C)C)c1CNC(C)COc1cccc(F)c1 (stereo not drawn),-10.4
16,O=C(CCCOc1ccccc1Cl)N1CCCC(n2cncn2)C1 (stereo not drawn),19.3
17,Cc1cc(CN(C)C(=O)NCc2cccc(N3CCCC3=O)c2)no1,-15
18,Cn1nccc1C1CCN(Cc2csc(-c3ncccn3)n2)CC1,-10.6
19,CC(C)NC(=O)c1ccc2c(c1)nc1n2CCN(C(C)C)C1,-61.8
20,Cc1cc(C)n(CC2CCCCN2C(=O)c2ccc3nncn3c2)n1 (stereo not drawn),14.5

row,Structure (SMILES),Percent Effect [%]
1,Cn1ccc(C(=O)NCc2ccc(N3CCCC3)nc2)cc1=O,-33.5
2,CC(C)c1nn(C)c(N2CCOCC2)c1CNCCS(C)(=O)=O,-5.89
3,CNS(=O)(=O)c1ccc(C(=O)N2CCCC2Cc2ccccc2)o1 (stereo not drawn),18.2
4,CCc1cnc(CN(C)C2CCN(CCc3ccccn3)C2)o1 (stereo not drawn),-7.08
5,CC(C)(C)c1n[nH]cc1CN1CCc2nc3ccsc3c(=O)n2CC1,12.6
6,Cc1cccc(C(=O)NC2CCN(c3cnn(C)c3)C2=O)n1 (stereo not drawn),-29.9
7,COCCOc1ncccc1CNCc1c(C)nn(C)c1N(C)C,7.43
8,CC(Cn1cccn1)NC(=O)NCc1ccccn1 (stereo not drawn),-30.2
9,Cc1cc(C(=O)N2CC[C@@H]3CN(c4ncccn4)CCO[C@@H]3C2)c(C)o1,-7.5
10,NS(=O)(=O)CCNC(=O)C1(c2ccc(Br)cc2)CC1,-28.2
11,O=c1cccnn1CC1CN(Cc2ccsc2)Cc2nccn2C1 (stereo not drawn),5.53
12,COc1ccc(C2(NC(=O)CCn3cncn3)CCCCC2)cc1,1.34
13,CCc1noc(C)c1C(=O)N1CCCC1Cn1cc(C)cn1 (stereo not drawn),31.4
14,Cc1cnn(C2CCCN(C(=O)c3cc(C4CC4)on3)C2)c1 (stereo not drawn),14.5
15,Cc1ccc([C@@H]2CN(S(=O)(=O)c3cccs3)C[C@H]2N(C)C)cc1,19.8
16,CCn1cnnc1CNC(=O)N1CCC(Cc2cccnc2)CC1,2.96
17,Cc1nc2n(n1)CC(NCc1cc(Cl)c3c(c1)OCCCO3)CC2 (stereo not drawn),22.8
18,Cn1cnnc1CNC(=O)Nc1cc(C(F)(F)F)c[nH]c1=O,27.2
19,Cc1ncc(CNC2CCCN(Cc3noc(C4CC4)n3)C2)s1 (stereo not drawn),28.2
